# Among all 1,200 compounds or so, about 210 (18%) were called active. Rule as the data show it: active = inhibition above about 30%; inactive = the rest. These entries were drawn from the full list.
# Assay: HTRF signal interference by compounds, confirmation, artefact control for SUMOylation inhibitor project, biochemical, uHTS (AID 2069)
# Conditions: HTRF interference counterscreen, fluorescence, at 35 µM, stronger effect = higher value
row,SMILES,inhibition
1,COc1ccc(NCc2cc3ccccc3[nH]c2=O)cc1,11.8% (inactive)
2,N#Cc1c(N)n(-c2cccc(C(=O)O)c2)c2nc3ccccc3nc12,33.5% (active)
3,Cc1ccc(NC2=CC(=O)CC(c3ccco3)C2)c(N)c1 (stereo not given),1% (inactive)
4,N#Cc1c(N)n(CCOC(=O)c2ccc(Cl)cc2)c2nc3ccccc3nc12,10.8% (inactive)
5,O=c1c(C(c2ccccc2)c2c(O)sc3ccccc3c2=O)c(O)sc2ccccc12,4.95% (inactive)
6,Cc1ccc(C)c(S(=O)(=O)c2c(N)n(/N=C/c3ccco3)c3nc4ccccc4nc23)c1,-11.7% (inactive)
7,COc1ccc2c(c1)CC/C(=C\Nc1ccc3c(c1)OCO3)C2=O,-3.55% (inactive)
8,COc1ccc(C)c2sc(NC(=O)c3cccc(N4C(=O)CCC4=O)c3)nc12,21% (inactive)
9,CC(C)C(=O)Nc1cccc(C(=O)NCc2ccc3c(c2)OCO3)c1,-4.7% (inactive)
10,C=CCn1c(SCC(=O)N2N=C(c3ccco3)CC2c2ccco2)nnc1-c1ccncc1 (stereo not given),-5.2% (inactive)
11,CCOc1cc(NC(=S)NCc2ccco2)c(OCC)cc1NC(=O)CC,-7.1% (inactive)
12,O=c1oc(-c2cccs2)nc2sc3c(c12)CCC3,40.5% (active)
13,O=[N+]([O-])c1cc(CN2CCN(c3cccc(C(F)(F)F)c3)CC2)c2cccnc2c1O,-18.5% (inactive)
14,Oc1ccc(N=Cc2ccc(OCc3ccccc3)cc2)cc1,-5.35% (inactive)
15,CC(=O)c1ccc(NC(=O)Nc2cccnc2)cc1,41.8% (active)
16,C=CCn1c(N)c(C(=O)OC(C)(C)C)c2nc3ccccc3nc21,32.7% (active)
17,[O-]/C(=C(\C(=S)Nc1cccc2ccccc12)[n+]1cccc(CO)c1)c1ccc(Cl)s1,-14.8% (inactive)
18,O=C(O)c1ccc(C(=O)Nc2cccc3ccccc23)c(C(=O)O)c1,4.4% (inactive)
19,COC(=O)c1cccc(-c2ccc(C(c3c(C)[nH][nH]c3=O)c3c(C)[nH][nH]c3=O)o2)c1,-4.3% (inactive)
20,COc1cc2cc(NC(C)=O)cc(NCc3ccccc3)c2cc1OC,-19.9% (inactive)

row,SMILES,inhibition
1,N#Cc1c(N2CCCCC2)nc(N)c2c(N)nc(SCC(=O)O)cc12,14.9% (inactive)
2,C=C(C)[C@@H]1CC[C@]2(C(=O)O)CC[C@]3(C)[C@H](CC[C@@H]4[C@@]5(C)CC[C@H](O)C(C)(C)[C@@H]5CC[C@]43C)[C@@H]12,5.35% (inactive)
3,Cc1ccc(C(=O)Nc2nnc(CC(=O)N/N=C/c3ccc(O)c(O)c3)s2)cc1,-1% (inactive)
4,CC1=NN(c2ccccc2)C(=O)/C1=C/c1cccs1,-3.6% (inactive)
5,COc1ccccc1CCn1c(N)c(C#N)c2nc3ccccc3nc21,17.6% (inactive)
6,Cc1ccc(NC(=O)CN2C(=O)S/C(=C\c3cc(Cl)c(OCC(=O)O)c(Cl)c3)C2=O)cc1,19.7% (inactive)
7,Cc1nn2cc(-c3ccccc3)nc2[nH]c1=O,62.4% (active)
8,O=[N+]([O-])c1c(NCCO)cc(N2CCCCCC2)c2nonc12,22.4% (inactive)
9,O=C(Nc1cccc2cccc(NC(=O)c3ccco3)c12)c1ccco1,-6.45% (inactive)
10,CCCCCCC#Cc1cncc(C(=O)NNC(=O)Nc2cc(Cl)cc(Cl)c2)c1,-17% (inactive)
11,COc1ccc(Cc2n[nH]c(=S)n2NC(=O)Nc2ccc(Cl)c(Cl)c2)cc1,54.1% (active)
12,Oc1ccc2ccccc2c1C=Nc1ccc(Cl)cn1,37.1% (active)
13,CC(=O)Oc1c(/C=C(\C#N)C(N)=O)[nH]c2ccccc12,-17.9% (inactive)
14,Cn1nccc1NC(=O)Nc1cccc(Cl)c1,42.6% (active)
15,CCOC(=O)c1nn(-c2ccc3c(c2)CCN3C(C)=O)cc1O,48.8% (active)
16,CN(C(=S)Nc1cccnc1)c1ccc(O)cc1,5.3% (inactive)
17,CCOC(=O)N1CCN(C(=O)c2cccn3c(=O)c4cc(Br)ccc4nc23)CC1,49.9% (active)
18,COc1ccccc1C1Nc2cccc3cccc(c23)N1,-18.4% (inactive)
19,COc1ccc(C(c2c(C)[nH]n(-c3ccccc3)c2=O)c2c(C)[nH]n(-c3ccccc3)c2=O)cc1OC,13.3% (inactive)
20,Nc1nnc(-c2cc3c(ccc4ccccc43)oc2=O)s1,30.1% (active)

row,SMILES,inhibition
1,S=C(Nc1ccc(Cl)cc1)Nc1cccc2cnccc12,1.3% (inactive)
2,COc1cc2c(ccc3cc(OC)c(OC)c(O)c32)cc1O,24.2% (inactive)
3,CC1=NOC(=O)/C1=C\c1ccc(-c2cc(Cl)ccc2Cl)o1,11% (inactive)
4,Cc1c(Br)c(O)c(Br)c2sc(=O)oc12,-25.6% (inactive)
5,CCOC(=O)c1c(NC(=O)c2ccco2)n(C2CCCCC2)c2nc3ccccc3nc12,21.2% (inactive)
6,COc1cc(/C=C2/C(=O)N(c3ccc([N+](=O)[O-])cc3)N=C2N2CCOCC2)ccc1O,-19.4% (inactive)
7,C[n+]1cccc2ccc3c(c21)OC(N)=C(C#N)C3c1ccccc1 (stereo not given),-12.1% (inactive)
8,Nc1ncnc2c1ncn2C1OC(COP(=O)(O)O)C(O)C1O (stereo not given),-7% (inactive)
9,C=CCN1C(=O)N(CC=C)c2cccc3cccc1c23,-6.45% (inactive)
10,CN(C)c1cccc2cccc(N(C)C)c12,13.3% (inactive)
11,COc1cc(/C=C2\C(=O)N(c3ccccc3)N=C2C)ccc1Oc1ccc([N+](=O)[O-])cc1[N+](=O)[O-],1.25% (inactive)
12,Cc1ccc(N=C2NC(=O)/C(=C\c3ccco3)S2)cc1,-0.45% (inactive)
13,CCOC(=O)N1CCc2c(sc3c2c(=O)n(Cc2ccccc2)c(=O)n3CC(=O)NCCOC)C1,-6.7% (inactive)
14,S=C(Nc1ccc2nsnc2c1)N1CCCCC1,16.2% (inactive)
15,O=C(CCc1ccccc1)NNc1cc(N2CCCCC2)nc(N2CCCCC2)n1,14.2% (inactive)
16,Cc1ccoc1C(=O)NCCCNC(=O)c1occc1C,0.95% (inactive)
17,CCOC(=O)Cn1c(=NC(=O)c2sc3ccccc3c2Cl)sc2cc(S(N)(=O)=O)ccc21,8.1% (inactive)
18,O=c1nc(Nc2ccc(Br)cc2)sc2ccc([N+](=O)[O-])cc12,-4% (inactive)
19,COc1ccc(-c2nc3ccncc3[nH]2)cc1OC,46.5% (active)
20,O=C(N/N=C/c1cc(Br)cc(Br)c1O)c1ccncc1,12.4% (inactive)

# — PubChem BioAssay AID2069 (Sanford-Burnham Center for Chemical Genomics, 2009)
